Data taken from PubChem BioAssay AID1159580 (chemical genetic matrix, 2015).
The whole screen tested about 5,500 compounds, of which about 2,000 (36%) were called active. About 18% were inconclusive and are not listed. No stated cut-off is given here; in the data, active means normalized growth mostly below about 0.91 (no sharp cut-off); inconclusive means no clear call, values can overlap the other calls; inactive means mostly above about 0.92. This is one part of the list.

Assay: chemical genetic growth profiling, strain panel (AID 1159580);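 further: tested at 20 µM; growth read once vehicle control cultures reached saturation at 30 °C; 1 = growth at the plate median or of vehicle wells; lower values mean less growth of the strain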
Conditions: S. cerevisiae deletion strains, growth OD

Measured: normalized growth

CC1CN(S(=O)(=O)c2cccc3cnccc23)CCN1 (stereo not drawn)
inactive: locus YAL040C, strain CLN3, hits give low values 1.01 | locus YCL061C, strain MRC1 (second series), hits give low values 1.01 | locus YDR363W, strain ESC2, hits give low values 1.02 | locus YER002W, strain NOP16, hits give low values 1 | locus YGR078C, strain PAC10, hits give low values 1.02 | locus YJR075W, strain HOC1, hits give low values 0.996 | locus YMR307W, strain GAS1, hits give low values 0.997 | locus YNL128W, strain TEP1, hits give low values 1.01 | locus YNL153C, strain GIM3, hits give low values 1.01 | locus YNL175C, strain NOP13, hits give low values 1.01 | locus YNL197C, strain WHI3, hits give low values 1.01 | locus YNL224C, strain SQS1, hits give low values 1.03 | locus YNL322C, strain KRE1, hits give low values 0.999 | locus YOR083W, strain WHI5 (second series), hits give low values 1.02 | locus YPL055C, strain LGE1, hits give low values 1.02 | locus YPL241C, strain CIN2, hits give low values 1

NC(=O)c1ccc(N)nc1
inactive: locus YAL021C, strain ccr4, hits give low values 0.994 | locus YAL026C, strain drs2, hits give low values 1.01 | locus YAL030W, strain snc1, hits give low values 0.982 | locus YBR009C, strain hhf1, hits give low values 0.99 | locus YBR023C, strain chs3, hits give low values 0.995 | locus YBR171W, strain sec66, hits give low values 1.02 | locus YBR231C, strain swc5, hits give low values 0.989 | locus YBR279W, strain paf1, hits give low values 0.982 | locus YCL011C, strain gbp2, hits give low values 1 | locus YCL016C, strain dcc1, hits give low values 1 | locus YCL069W, strain vba3, hits give low values 1.01 | locus YCR088W, strain abp1, hits give low values 1.01 | locus YDL005C, strain med2, hits give low values 0.987 | locus YDL040C, strain nat1, hits give low values 0.988 | locus YDR001C, strain nth1, hits give low values 1.01 | locus YDR069C, strain doa4, hits give low values 0.981 | locus YDR137W, strain rgp1, hits give low values 1 | locus YDR159W, strain sac3, hits give low values 0.978 | locus YDR195W, strain ref2 0.942 | locus YDR297W, strain sur2, hits give low values 0.999 | locus YDR334W, strain swr1, hits give low values 0.99 | locus YDR335W, strain msn5, hits give low values 1 | locus YDR392W, strain spt3, hits give low values 1 | locus YEL003W, strain gim4, hits give low values 1 | locus YEL037C, strain rad23, hits give low values 1.01 | locus YEL061C, strain CIN8 (second series), hits give low values 1 | locus YER015W, strain faa2, hits give low values 0.997 | locus YER016W, strain bim1, hits give low values 0.997 | locus YER111C, strain swi4, hits give low values 1.01 | locus YER155C, strain BEM2 (second series), hits give low values 1.01 | locus YFR010W, strain ubp6, hits give low values 1 | locus YGL167C, strain pmr1, hits give low values 0.999 | locus YGL173C, strain kem1, hits give low values 0.993 | locus YGL227W, strain vid30, hits give low values 1.01 | locus YGL240W, strain doc1, hits give low values 1 | locus YGL253W, strain hxk2, hits give low values 1.01 | locus YHR013C, strain ard1, hits give low values 0.979 | locus YHR027C, strain rpn1, hits give low values 0.998 | locus YHR030C, strain SLT2, hits give low values 1.03 | locus YHR079C, strain IRE1, hits give low values 1.02 | locus YHR142W, strain chs7, hits give low values 1.01 | locus YJL092W, strain hpr5, hits give low values 1 | locus YJL095W, strain BCK1 (second series), hits give low values 0.989 | locus YJL095W, strain BCK1, hits give low values 1.03 | locus YJL115W, strain asf1, hits give low values 1 | locus YJL129C, strain trk1, hits give low values 1.01 | locus YJL154C, strain vps35, hits give low values 0.995 | locus YJL164C, strain tpk1, hits give low values 0.978 | locus YJL166W, strain qcr8, hits give low values 1.01 | locus YJR066W, strain TOR1, hits give low values 0.951 | locus YKL160W, strain elf1, hits give low values 0.975 | locus YKR026C, strain gcn3, hits give low values 1.01 | locus YKR091W, strain srl3, hits give low values 0.997 | locus YLL001W, strain dnm1, hits give low values 1.01 | locus YLL026W, hits give low values 0.999 | locus YLL041C, strain sdh2, hits give low values 1 | locus YLR027C, strain aat2, hits give low values 1.01 | locus YLR113W, strain HOG1, hits give low values 1.02 | locus YLR221C, strain rsa3, hits give low values 0.995 | locus YLR258W, strain gsy2, hits give low values 1 | locus YLR262C, strain YPT6 (second series), hits give low values 1.01 | locus YLR320W, strain mms22, hits give low values 0.995 | locus YLR342W, strain FKS1, hits give low values 0.996 | locus YLR357W, strain rsc2, hits give low values 0.967 | locus YLR370C, strain arc18, hits give low values 1 | locus YLR384C, strain iki3, hits give low values 0.986 | locus YML120C, strain ndi1, hits give low values 0.987 | locus YMR058W, strain fet3, hits give low values 0.999 | locus YMR125W, strain sto1, hits give low values 1.01 | locus YMR129W, hits give low values 0.983 | locus YMR205C, strain PFK2, hits give low values 0.998 | locus YMR231W, strain pep5, hits give low values 1 | locus YNL071W, strain lat1, hits give low values 0.99 | locus YNL183C, strain NPR1, hits give low values 0.961 | locus YNL209W, strain ssb2, hits give low values 0.996 | locus YNL248C, strain rpa49, hits give low values 1.01 | locus YNL322C, strain KRE1 (second series), hits give low values 0.986 | locus YNR049C, strain mso1, hits give low values 1.01 | locus YOR001W, strain rrp6, hits give low values 0.997 | locus YOR070C, strain gyp1, hits give low values 0.993 | locus YOR080W, strain dia2, hits give low values 0.993 | locus YOR083W, strain WHI5, hits give low values 1 | locus YOR106W, strain vam3, hits give low values 1.01 | locus YOR231W, strain MKK1, hits give low values 1.05 | locus YOR265W, strain rbl2, hits give low values 0.993 | locus YOR270C, strain vph1, hits give low values 1.02 | locus YOR290C, strain snf2, hits give low values 1.01 | locus YPL051W, strain arl3, hits give low values 0.993 | locus YPL078C, strain atp4, hits give low values 1 | locus YPL106C, strain sse1, hits give low values 0.992 | locus YPL240C, strain hsp82, hits give low values 0.993 | locus YPL256C, strain CLN2, hits give low values 1.03
